# Source: PubChem BioAssay (NCI)
# The panel holds about 83,000 compounds, 20% with a hit somewhere; the sample as a whole holds those more often.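 Note: values are percent growth. 100 is the growth of untreated cells, values between 100 and 0 indicate rising inhibition; between -100 and 0 indicates cell death.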 Calls of active or inactive are those of the source. How the source made its calls: active means growth percent below 10; inactive means the rest.
# Tested on: OVCAR-3 ovarian
# Assay: NCI-60 one-dose screen, 48 h (100 = growth as untreated, 0 = no growth, -100 = all killed)
# Conditions: 10 µM unless noted
row,SMILES,growth
1,COc1ccc(C/C(C)=C(\c2ccc(Cl)cc2)c2ccc(OCCN3CCCCC3)cc2)cc1,114% (inactive)
2,Cc1ccc(C(=O)c2ccc(CC(=O)N/N=C/c3ccccc3O)n2C)cc1,80.3% (inactive)
3,CCO/C=N/C1=C(C#N)C(c2ccc(Cl)cc2)c2sc3c(F)cccc3c2O1 (stereo unspecified),25.3% (inactive)
4,CCCCNC(=O)Oc1ccc(/C(=C(/C)Cc2ccc(OC)cc2)c2ccc(OCCN(CC)CC)cc2)cc1,82% (inactive)
5,COc1cc2oc(-c3cccc(NC(=O)c4ccccc4)c3)cc(=O)c2c(OC)c1OC,84.2% (inactive)

# Tested on: HS 578T breast
# Assay: as above
# Conditions: 10 µM unless noted
row,SMILES,growth
1,CN1C(=O)/C(=C\c2nc([P+](c3ccccc3)(c3ccccc3)c3ccccc3)c(N3CCOCC3)o2)SC1=S,90.4% (inactive)
2,COc1ccc2c(c1)c(-c1nc(-c3c[nH]c4ccncc34)cs1)cn2C,-48.3% (active)
3,COc1ccc(C(=O)c2cc3c(N)c(C(=O)Nc4ccc(C)cc4)sc3nc2C)cc1,-1.41% (active)
4,COc1cc2nc3cc([N+](=O)[O-])ccc3c(NCCNCC(C)O)c2cc1OC (stereo unspecified),-1.12% (active)
5,Cc1sc2nc(NCCc3c[nH]c4ccc(Cl)cc34)[nH]c(=O)c2c1C,25.4% (inactive)
6,CC/C(=C(/c1ccc(Cl)cc1)c1ccc(OCCN(C)C)cc1)c1ccc(Cl)cc1,75.1% (inactive)
7,CNC(=O)c1[nH]cc(-c2ccc(OC)cc2)c1-c1cc(OC)c2c(c1OC)OCO2,115% (inactive)
8,C=CCc1c(O)c(C(=O)/C=C/c2ccccc2)c(OC)c2ccoc12,66.1% (inactive)
9,COc1ccc(-c2cc(-c3ccc(Cl)cc3)c(C#N)c(=O)n2Cc2ccc(C(=O)Nc3ccccc3N)cc2)cc1,46.2% (inactive)
10,COc1ccc(/C=C/C(=O)c2cccc(OCCCCOc3cccc(C(=O)/C=C/c4ccc(OC)c(OC)c4)c3)c2)cc1OC,78.4% (inactive)
11,CCOC(=O)c1ccc(NC(=O)c2nc(-c3cc(OC)c(OC)c(OC)c3)n(-c3ccc(Cl)cc3)n2)cc1,74.5% (inactive)
12,Cc1ccc(CNc2ccc3nc(CCC4CCCCC4)[nH]c3c2)cc1,55.7% (inactive)
13,CC(=O)c1c(C)nc(SCC(=O)Nc2cccc(O)c2)n1-c1ccc(Cl)cc1,82.1% (inactive)
14,Cc1ccc2c(c1)=C/C(=C\c1cc(-c3ccccc3)oc1O)C(=O)N=2,106% (inactive)
15,O=C(CSc1nnc(-c2cnccn2)n1-c1ccccc1)c1ccc(Cl)cc1,104% (inactive)
16,CCC(=C(c1ccc(OCCN2CCCCC2)cc1)c1ccc(OCCN2CCCCC2)cc1)c1ccc(Cl)cc1,-77.1% (active)

row,SMILES,growth
1,O=C(Nc1ccc(Oc2cccc(Cl)c2)c(Cl)c1)c1cnccn1,18.7% (inactive)
2,CCCNc1nc2ccccc2c2c1S(=O)(=O)c1ccc(Cl)cc1C2=O,7.32% (active)
3,C=CCOC(=O)Nc1cccn([C@H](Cc2ccccc2)C(=O)NCCC(C)C)c1=O,103% (inactive)
4,N#Cc1c(-c2ccc(Cl)cc2)nc(NN2C(=O)c3ccccc3C2=O)nc1N1CCOCC1,101% (inactive)
5,N#Cc1nc(-c2ccc(F)cc2)oc1S(=O)(=O)N1CCCCC1,95.6% (inactive)
6,COc1ccc2cc1Oc1ccc(cc1)C[C@H]1c3c(cc4c(c3Oc3cc5c(cc3OC)CCN(C)[C@@H]5C2)OCO4)CCN1C,-6.41% (active)
7,C=C1C(=O)O[C@H]2[C@H]1CC/C(COC(=O)/C=C\C(=O)NCc1ccc(Cn3c(=O)sn(CCI)c3=O)cc1)=C\CC[C@@]1(C)O[C@@H]21,89.3% (inactive)
8,CCOC(=O)c1c(NC(=O)c2ccc(Cl)cc2)sc2c(CN(C)C)c(O)ccc12,79.2% (inactive)
9,CSc1nc(N)c(NS(=O)(=O)c2ccc(C(C)=O)cc2)c(=O)[nH]1,105% (inactive)
10,COc1cc2c(c(OC)c1OC)CCC(c1cccc(C(=O)Nc3cccc(Cl)c3)c1)O2 (stereo unspecified),80.2% (inactive)
11,Cc1nc2sc(C(=O)Nc3cccc4ccccc34)c(N)c2cc1C(O)c1ccccc1 (stereo unspecified),8.1% (active)
12,COc1ccc(C(=O)N2c3ccccc3Sc3ccccc32)c(OC)c1,14.7% (inactive)
13,Cc1nc2sc(C(=O)Nc3ccc(Br)cc3)c(N)c2cc1C(O)c1ccccc1 (stereo unspecified),74.1% (inactive)
14,CNc1nnc2n(-c3ccccc3)c(=O)c3cnn(-c4ccccc4)c3n12,97.4% (inactive)
15,[O-]/[N+](=C\c1ccc(-n2cc(Cc3ccccc3Cc3cn(-c4ccc(/C=[N+](/[O-])c5ccccc5)cc4)nn3)nn2)cc1)c1ccccc1,110% (inactive)
